Measured values as given in PubChem BioAssay (NCATS).
Results filed as inconclusive are left out. A number with no mark means an inactive call. Calls of active or inactive are those of the source. The call rests on the fitted dose curve; in most records, active means well fitted activation curve with a large enough effect; inconclusive means small, poorly fitted or top-dose-only effect; inactive means flat fitted curve, though single readings scatter.

Test: qHTS assay for environmental chemicals that activate the Aryl hydrocarbon Receptor (AhR) signaling pathway (AID 651777); further: nearly all actives have a fitted effect of over 15% in size; on activation: % of control where 0% means no effect
Details: 1A2-DRE human hepatoma cells, luciferase, 24 h; activation: active compounds read high
Source text: National Center for Advancing Translational Sciences [NCATS]
NIH Chemical Genomics Center [NCGC]
U.S. Environmental Protection Agency [EPA]
National Institutes of Environmental Health Sciences [NIEHS]
National Toxicology Program [NTP]
The Aryl hydrocarbon Receptor (AhR) plays a critical role in the development of cancer or neoplasm and its formation is most likely due to genetic mutations and the influence of environment. Exposure to environmental pollutants such as polycyclic aromatic hydrocarbons (PAH), their halogenated derivatives and heterocyclic amines causes the induction of phase I and II enzymes. The transcriptional activation of CYP1A2 is directly regulated by AhR.
A cell based assay (1A2-DRE cells, developed by Puracyp, Inc., CA) was used to assess the activation of AhR. Human hepatoma cells were stably transfected with the dioxin response element (DRE) and CYP1A2 promoter fused to a luciferase gene. Increased luciferase activity can be used to identify the compounds that cause the induction of CYP1A2 and AhR activation.
1,200 cells in 5 uL/well were dispensed into white wall/solid bottom 1536-well plates using a Multidrop Combi (Thermo Scientific) dispenser. Following transfer of 23 nL compound or DMSO vehicle by a pin tool, the plates were incubated 24 hr at 37 C and 5% CO2. 5 ul One-Glo (Promega) was then added to each well and following 30 min incubation at room temperature, luciferase activity was quantified on a ViewLux CCD-based plate reader.
Potency means the concentration at half of the fitted maximal effect.

Question: With `Nc1nc(N)nc(N)n1` as the compound, how does the activation read?
Answer: The activation was -1.1%.

Question: For `CCNc1nc(NC(C)C)nc(SC)n1`, which activation is on record?
Answer: The activation was 0.555%.

Question: For `CCSCCSP(=O)(OC)OC`, which activation is on record?
Answer: The activation was -0.526%.

Question: Which activation does the source give for `CC(C1CC1)C(O)(Cn1cncn1)c1ccc(Cl)cc1` (stereo not given) here?
Answer: The activation was 1.13%.

Question: For `O=C(Nc1ccccc1)Nc1ccnc(Cl)c1`, which activation is on record?
Answer: The activation was 11%.

Question: With `CS(=O)(=O)c1cc(C(F)(F)F)ccc1C(=O)c1cnoc1C1CC1` as the compound, how does the activation read?
Answer: The activation was -0.804%.

Question: For `CCC(C)(NC(=O)c1cc(Cl)c(C)c(Cl)c1)C(=O)CCl` (stereo not given), which activation is on record?
Answer: The activation was 1.89%.

Question: Which activation does the source give for `O=C(NC(=O)c1c(F)cccc1F)Nc1ccc(OC(F)(F)C(F)OC(F)(F)F)c(Cl)c1` (stereo not given) here?
Answer: The activation was 1.49%.

Question: For `COC(=O)c1ccccc1S(=O)(=O)NC(=O)Nc1nc(C)nc(OC)n1`, which activation is on record?
Answer: The activation was -1.13%.

Question: With `N#CC(Br)(Br)C(N)=O` as the compound, how does the activation read?
Answer: The activation was -0.328%.

Question: For `CCOCn1c(-c2ccc(Cl)cc2)c(C#N)c(Br)c1C(F)(F)F`, which activation is on record?
Answer: The activation was -4.34%.

Question: With `CCOP(=O)(OCC)SCSP(=S)(OCC)OCC` as the compound, how does the activation read?
Answer: The activation was 6.55%.

Question: Which activation does the source give for `CNC(=O)Oc1cccc(N=CN(C)C)c1` here?
Answer: Its activation is 0.739%.

Question: For `CC(C)(C)OOC(C)(C)c1ccc(C(C)(C)OOC(C)(C)C)cc1`, which activation is on record?
Answer: The activation was 0.613%.

Question: For `CCc1cc(C)cc(CC)c1-c1c(OC(=O)C(C)(C)C)n2n(c1=O)CCOCC2`, which activation is on record?
Answer: Its activation is 2.1%.

Question: With `CC1COC(Cn2cncn2)(c2ccc(Oc3ccc(Cl)cc3)cc2Cl)O1` (stereo not given) as the compound, how does the activation read?
Answer: Its activation is 14.3%.

Question: For `Cc1cc(Cl)ccc1N=CN(C)C`, which activation is on record?
Answer: Its activation is 1.22%.

Question: For `COC(=O)/C=C(\C)OP(=O)(OC)OC`, which activation is on record?
Answer: The activation was 0.265%.

Question: With `CC[C@H]1CCCC(O[C@H]2CC[C@H](N(C)C)[C@@H](C)O2)[C@@H](C)C(=O)C2=C[C@@H]3[C@@H](C=C[C@@H]4C[C@@H](O[C@@H]5O[C@@H](C)[C@H](OC)[C@@H](OC)[C@H]5OC)C[C@@H]34)[C@@H]2CC(=O)O1` (stereo not given in full) as the compound, how does the activation read?
Answer: The activation was -0.354%.

Question: Which activation does the source give for `CSC(=O)c1c(C(F)F)nc(C(F)(F)F)c(C(=O)SC)c1CC(C)C` here?
Answer: The activation was 1.06%.

Question: Which activation does the source give for `CCOP(=O)(NC(C)C)Oc1ccc(S(C)(=O)=O)c(C)c1` (stereo not given) here?
Answer: Its activation is 1.16%.

Question: For `O=C(NC(=O)c1c(F)cccc1F)Nc1ccc(Cl)cc1`, which Potency is on record?
Answer: The Potency was 2510 nM (active).

Question: For `O=[N+]([O-])c1ccc(Oc2ccc(C(F)(F)F)cc2[N+](=O)[O-])cc1`, which activation is on record?
Answer: Its activation is 9.12%.

Question: Which activation does the source give for `CC(C)CCCCCCOC(=O)c1ccccc1C(=O)OCCCCCCC(C)C` here?
Answer: Its activation is 1.61%.

Question: Which activation does the source give for `COP(=O)(OC)Oc1ccc([N+](=O)[O-])cc1` here?
Answer: Its activation is 0.442%.

Question: With `CCCSP(=O)(OCC)Oc1ccc(Br)cc1Cl` (stereo not given) as the compound, how does the activation read?
Answer: Its activation is 3.36%.

Question: With `CS(=O)(=O)NC(=O)c1cc(Oc2ccc(C(F)(F)F)cc2Cl)ccc1[N+](=O)[O-]` as the compound, how does the activation read?
Answer: Its activation is 0.872%.

Question: With `CC(C)[C@H](C(=O)O[C@H](C#N)c1cccc(Oc2ccccc2)c1)c1ccc(Cl)cc1` as the compound, how does the activation read?
Answer: Its activation is 0.849%.

Question: With `C=CC1(C)OC(=O)N(c2cc(Cl)cc(Cl)c2)C1=O` (stereo not given) as the compound, how does the activation read?
Answer: The activation was -0.237%.

Question: For `COc1cc(OC)nc(NC(=O)NS(=O)(=O)c2ncccc2C(F)(F)F)n1`, which activation is on record?
Answer: Its activation is 1.17%.

Question: With `C=C(C)CN(CC)c1c([N+](=O)[O-])cc(C(F)(F)F)cc1[N+](=O)[O-]` as the compound, how does the activation read?
Answer: Its activation is 1.28%.

Question: Which activation does the source give for `CCC(C)c1cc([N+](=O)[O-])cc([N+](=O)[O-])c1O` (stereo not given) here?
Answer: The activation was 6.77%.

Question: For `CC(C)C(C(=O)OC(C#N)c1cccc(Oc2ccccc2)c1)c1ccc(Cl)cc1` (stereo not given), which activation is on record?
Answer: The activation was 2.62%.

Question: For `COP(=S)(OC)Oc1ccc([N+](=O)[O-])c(C)c1`, which activation is on record?
Answer: The activation was 2.78%.

Question: Which activation does the source give for `CCN(CC)C(=O)C(C)Oc1cccc2ccccc12` (stereo not given) here?
Answer: Its activation is 1.45%.

Question: Which activation does the source give for `O=Cc1cccc(Oc2ccccc2)c1` here?
Answer: Its activation is -0.398%.

Question: Which activation does the source give for `CCCCC(O)(Cn1cncn1)c1ccc(Cl)cc1Cl` (stereo not given) here?
Answer: Its activation is 2.7%.

Question: Which activation does the source give for `CC1(C)[C@H](C(=O)O[C@H](C#N)c2cccc(Oc3ccccc3)c2)[C@@H]1/C=C(\Cl)C(F)(F)F` here?
Answer: The activation was 0.227%.

Question: Which activation does the source give for `C=CCC1=C(C)[C@@H](OC(=O)[C@@H]2[C@@H](C=C(C)C)C2(C)C)CC1=O` here?
Answer: Its activation is 1.77%.

Question: Which activation does the source give for `CCOP(=O)(O)C(N)=O` here?
Answer: The activation was -2.02%.
